Assay results from PubChem BioAssay (EPA / NIEHS).
Several values for one entry are separate records, joined by “and”; a condition that tells them apart may be missing. Equal values may be shown once. Records with an inconclusive call do not appear. Some compounds were tested as several samples or in several runs, with calls that do not always agree. Activity calls are given as the source filed them. The calls were made as follows, unless noted: active = hit-call score of the fitted dose curve at least 0.9, where 1 is the maximum; inconclusive = response in the unintended direction; inactive = score below 0.9.

How the values were obtained:
[1] = target: human CYP2C8, CYP2C8 (gene 1558) (UniProt P10632); test: NVS_ADME_hCYP2C8: NovaScreen (NVS) CYP450-related Enzyme Activity (ADME) Assay for human CYP2C8 (AID 2283104; active = hit-call score of the fitted dose curve at least 0.9, where 1 is the maximum; inactive = score below 0.9)
How it was run: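 Recombinant human CYP2C8 with fluorogenic substrate, 0.5 h, fluorescence intensity; signal loss fitted versus acetonitrile. Screened in duplicate at 10 uM, then actives run in concentration-response up to 20 uM.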

[2] = target: human CYP2J2, CYP2J2 (gene 1573) (UniProt P51589); test: NVS_ADME_hCYP2J2: NovaScreen (NVS) CYP450-related Enzyme Activity (ADME) Assay for human CYP2J2 (AID 2283106)
How it was run: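 Cell-free assay of recombinant CYP2J2 with a fluorogenic substrate, read 1 h after dosing; loss of signal versus acetonitrile. Primary screen at 10 uM in duplicate, then concentration-response up to 20 uM for chemicals passing threshold (e.g., 30% inhibition).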

[3] = target: human CYP4F12, CYP4F12 (gene 66002) (UniProt Q9HCS2); test: NVS_ADME_hCYP4F12: NovaScreen (NVS) CYP450-related Enzyme Activity (ADME) Assay for human CYP4F12 (AID 2283111)
How it was run: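 Cell-free fluorescence assay of recombinant human CYP4F12 activity on a specific substrate, read 0.5 h after dosing. Primary screen in duplicate at 10 uM, then concentration series for actives; loss of signal fitted against acetonitrile negative control.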

[4] = target: rat CYP2C12, Cyp2c12 (gene 25011) (UniProt P11510); test: NVS_ADME_rCYP2C12: NovaScreen (NVS) CYP450-related Enzyme Activity (ADME) Assay for rat CYP2C12 (AID 2283119)
How it was run: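 Cell-free recombinant rat CYP2C12 activity read by fluorescence 0.5 h after dosing; loss of signal versus acetonitrile control. Primary screen in duplicate at 10 uM; actives then run in concentration-response format.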

[5] = target: rat CYP2D1, Cyp2d1 (gene 266684) (UniProt P10633); test: NVS_ADME_rCYP2D1: NovaScreen (NVS) CYP450-related Enzyme Activity (ADME) Assay for rat CYP2D1 (AID 2283122)
How it was run: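 Cell-free fluorescence enzyme-activity assay on extracted rat CYP2D1 protein, read 0.75 h after dosing. Primary screen in duplicate at 10 uM; qualifying chemicals then run in concentration-response to 20 uM max, loss-of-signal versus acetonitrile baseline.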

[6] = target: human AMP-activated Protein Kinase, alpha 1 (AMPKa1), PRKAA1 (gene 5562) (UniProt Q13131); test: NVS_ENZ_hAMPKa1: NovaScreen (NVS) Enzymatic Assay for human AMP-activated Protein Kinase, alpha 1 (AMPKa1) (AID 2283130)
How it was run: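 Recombinant human AMPKα1 activity was measured cell-free by fluorescent substrate conversion with electrophoretic mobility-shift separation, 1 h after dosing. Duplicate single-point screening was at 25 uM; actives (≥30% inhibition) were retested in concentration-response up to 50 uM.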

[7] = target: human Fibroblast Growth Factor Receptor 1 (FGFR1), FGFR1 (gene 2260) (UniProt P11362); test: NVS_ENZ_hFGFR1: NovaScreen (NVS) Enzymatic Assay for human Fibroblast Growth Factor Receptor 1 (FGFR1) (AID 2283159);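 as to AC50: hits lower the signal so potencies describe inhibitors of the kinase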
How it was run: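 Cell-free recombinant kinase with fluorescent substrate, product separated by electrophoretic mobility shift; read 1 hour after dosing, loss of signal relative to DMSO. Initial screen in duplicate at 25 uM, actives followed in concentration series.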

[8] = target: human NIMA (Never In Mitosis Gene A)-Related Kinase 2 (NEK2), NEK2 (gene 4751) (UniProt P51955); test: NVS_ENZ_hNEK2: NovaScreen (NVS) Enzymatic Assay for human NIMA (Never In Mitosis Gene A)-Related Kinase 2 (NEK2) (AID 2283188)
How it was run: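 Cell-free NEK2 enzyme activity after 1 h exposure, read by fluorescence with electrophoretic mobility shift separating substrate and product. Primary screen in duplicate at 25 uM; actives then run as concentration series. Loss of signal versus DMSO scored.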

[9] = target: rat Monoamine Oxidase, MAO-B, Central (MAOBC), Maob (gene 25750) (UniProt P19643); test: NVS_ENZ_rMAOBC: NovaScreen (NVS) Enzymatic Assay for rat Monoamine Oxidase, MAO-B, Central (MAOBC) (AID 2283238)
How it was run: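 Compounds were first tested in duplicate at 25 uM against MAO-B from rat brain tissue; those passing the inhibition threshold were retested in concentration series up to 50 uM. Radiodetection by scintillation counting at 1.17 h, analysed against DMSO baseline.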

[10] = target: Norway rat Vesicular Monoamine Transporter (VMAT2), neurotransmitter transporter, Slc18a2 (gene 25549) (UniProt Q01827); test: NVS_TR_rVMAT2: NovaScreen (NVS) Transporter Assay for Norway rat Vesicular Monoamine Transporter (VMAT2), neurotransmitter transporter (AID 2283376);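 also: actives lower the bound radioligand signal below the DMSO level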
How it was run: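 Tissue: rat forebrain extract. Format: competitive radioligand binding, cell-free. Timepoint: 1 h. Readout: filter radiodetection/scintillation. Screen: 25 uM in duplicate, then concentration series for actives. Baseline: DMSO.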

[11] = target: Androgen receptor (Homo sapiens) (UniProt P10275); test: ATG_AR_TRANS: Attagene TRANS-FACTORIAL HepG2 Assay for human Androgen Receptor (AR) (AID 2282973); conditions: HepG2 Attagene TRANS-FACTORIAL AR reporter transcription
How it was run: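 HepG2 cells transiently transfected with multiplexed GAL4-UAS reporter units and chimeric NR-Gal4 fusion; 24 h compound exposure. Reporter mRNA measured by RT-PCR, 6-FAM labelling, HpaI digestion and capillary electrophoresis; gain-of-signal fitted relative to DMSO baseline.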

[12] = Tanguay_ZF_120hpf_MUSC: Oregon State University Tanguay Lab 120 Hour Post-fertilization zebrafish Assay for Muscle Malformation (AID 2284401; active = hit-call score of the fitted dose curve at least 0.9, where 1 is the maximum; inactive = score below 0.9)
How it was run: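 Dechorionated Tropical 5D wild-type zebrafish embryos exposed statically from 6 to 120 hpf at 28C, one per well, in 0.64% DMSO. Muscle malformation scored present/absent by brightfield microscopy at 120 hpf, fitted against DMSO.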

[13] = target: Cellular tumor antigen p53 (Homo sapiens) (UniProt P04637); test: TOX21_p53_BLA_p2_ratio: Tox21 HCT-116 p53 Agonism Beta-lactamase Assay, Ratio, Phase 2 (AID 2283592)
How it was run: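 HCT116 cells carrying a p53-responsive beta-lactamase reporter were plated, incubated 5 h at 37C, then dosed with compounds in DMSO (217-fold dilution) for 16 h. CCF4-AM substrate was added for 2 h at room temperature; the 460/530 nm emission ratio gave gain-of-signal activity relative to DMSO.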

[14] = target: Cellular tumor antigen p53 (Homo sapiens) (UniProt P04637); test: TOX21_p53_BLA_p3_ratio: Tox21 HCT-116 p53 Agonism Beta-lactamase Assay, Ratio, Phase 3 (AID 2283596)
How it was run: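 HCT116 p53-bla cells (4000/well) given compound in DMSO (217-fold dilution) after 5 h, incubated 16 h at 37C. CCF4-AM substrate 2 h at room temperature; 460/530 nm emission ratio, gain fitted against DMSO.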

[15] = target: Cellular tumor antigen p53 (Homo sapiens) (UniProt P04637); test: TOX21_p53_BLA_p5_ratio: Tox21 HCT-116 p53 Agonism Beta-lactamase Assay, Ratio, Phase 5 (AID 2283599)
How it was run: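 Beta-lactamase reporter ratio (blue 460 nm over green 530 nm, 405 nm excitation) after 2 h CCF4-AM loading, in HCT-116 cells exposed 16 h at 37 C to compounds pinned at 217-fold dilution. Increases relative to DMSO baseline scored.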

[16] = target: Cellular tumor antigen p53 (Homo sapiens) (UniProt P04637); test: TOX21_p53_BLA_p4_ratio: Tox21 HCT-116 p53 Agonism Beta-lactamase Assay, Ratio, Phase 4 (AID 2283601)
How it was run: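 Signal is the blue/green (460nm/530nm) ratio of cleaved versus uncleaved CCF4-AM substrate, read after 2 h substrate loading. Cells were HCT116 carrying the p53-responsive beta-lactamase reporter, dosed 16 h at 37C, 5% CO2; CellTiter-Glo measured in parallel.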

[17] = CCTE_Harrill_HTTr_Apoptosis_PRF_DMEM_12hr: (Pilot) CCTE's 12-hour Apoptosis Assessment for the High-Throughput Transcriptomics (HTTr) Platform, in MCF-7 cells cultured in phenol red-free DMEM + 10% charcoal-stripped fetal bovine serum, Harrill Lab (AID 2283985; active = hit-call score of the fitted dose curve at least 0.9, where 1 is the maximum; inactive = score below 0.9)
How it was run: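 MCF-7 cells in phenol red-free DMEM with 10% charcoal-stripped FBS, eight-point dilution series, 12 h exposure. Caspase-3/7 activation imaged by high content imaging with CellEvent Green reagent; bidirectional fit vs DMSO.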

Sequence of Cellular tumor antigen p53 (Homo sapiens) (P04637 whole entry, looked up): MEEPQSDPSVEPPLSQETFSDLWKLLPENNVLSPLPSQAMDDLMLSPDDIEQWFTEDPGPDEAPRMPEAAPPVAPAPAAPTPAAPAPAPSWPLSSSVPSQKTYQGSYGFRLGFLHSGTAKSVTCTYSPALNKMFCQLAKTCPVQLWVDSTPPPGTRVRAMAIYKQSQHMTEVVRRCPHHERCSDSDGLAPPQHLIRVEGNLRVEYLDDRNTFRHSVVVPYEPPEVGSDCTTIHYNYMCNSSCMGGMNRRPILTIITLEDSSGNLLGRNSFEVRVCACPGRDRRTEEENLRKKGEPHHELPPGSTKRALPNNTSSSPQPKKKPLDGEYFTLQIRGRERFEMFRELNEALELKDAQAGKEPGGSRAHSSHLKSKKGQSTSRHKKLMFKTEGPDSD
Sequence of Androgen receptor (Homo sapiens) (P10275 whole entry, looked up, the tested form may be a part): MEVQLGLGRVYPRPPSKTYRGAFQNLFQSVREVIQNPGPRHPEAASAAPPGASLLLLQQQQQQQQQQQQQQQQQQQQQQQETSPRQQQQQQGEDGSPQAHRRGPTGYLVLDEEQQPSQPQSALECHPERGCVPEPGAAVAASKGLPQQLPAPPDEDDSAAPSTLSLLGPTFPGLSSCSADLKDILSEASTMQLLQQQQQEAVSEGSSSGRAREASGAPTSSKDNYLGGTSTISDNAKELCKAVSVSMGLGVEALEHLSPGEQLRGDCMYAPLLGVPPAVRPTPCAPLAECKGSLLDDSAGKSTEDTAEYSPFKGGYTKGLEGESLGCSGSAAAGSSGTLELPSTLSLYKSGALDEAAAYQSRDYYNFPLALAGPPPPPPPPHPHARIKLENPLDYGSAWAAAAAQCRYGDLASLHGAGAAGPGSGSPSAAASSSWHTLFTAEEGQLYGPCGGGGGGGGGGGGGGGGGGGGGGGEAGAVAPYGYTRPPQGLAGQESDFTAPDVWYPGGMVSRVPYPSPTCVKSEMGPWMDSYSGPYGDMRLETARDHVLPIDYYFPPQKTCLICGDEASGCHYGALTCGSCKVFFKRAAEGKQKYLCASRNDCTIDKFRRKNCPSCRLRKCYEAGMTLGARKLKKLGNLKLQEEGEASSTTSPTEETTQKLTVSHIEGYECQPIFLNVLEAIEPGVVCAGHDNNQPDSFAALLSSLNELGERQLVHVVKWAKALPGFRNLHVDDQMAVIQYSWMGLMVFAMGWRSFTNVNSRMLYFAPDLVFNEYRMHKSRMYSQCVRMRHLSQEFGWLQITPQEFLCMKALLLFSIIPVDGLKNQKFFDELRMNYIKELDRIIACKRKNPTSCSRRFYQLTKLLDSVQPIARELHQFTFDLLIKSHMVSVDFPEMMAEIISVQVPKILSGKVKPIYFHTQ
Sequence of rat CYP2C12, Cyp2c12 (gene 25011) (P11510 whole entry, looked up): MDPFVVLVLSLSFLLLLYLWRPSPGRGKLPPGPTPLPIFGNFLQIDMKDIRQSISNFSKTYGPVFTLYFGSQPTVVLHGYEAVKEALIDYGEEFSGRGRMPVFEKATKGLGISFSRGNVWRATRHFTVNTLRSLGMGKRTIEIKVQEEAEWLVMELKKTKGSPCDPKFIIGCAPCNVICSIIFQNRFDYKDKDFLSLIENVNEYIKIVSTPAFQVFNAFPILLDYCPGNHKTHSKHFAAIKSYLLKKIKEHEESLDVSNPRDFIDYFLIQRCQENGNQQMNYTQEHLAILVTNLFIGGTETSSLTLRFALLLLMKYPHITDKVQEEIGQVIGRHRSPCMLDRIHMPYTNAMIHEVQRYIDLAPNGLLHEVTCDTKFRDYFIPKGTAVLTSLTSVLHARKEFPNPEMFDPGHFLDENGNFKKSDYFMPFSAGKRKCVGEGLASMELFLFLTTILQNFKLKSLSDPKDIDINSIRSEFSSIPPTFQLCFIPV
Sequence of Norway rat Vesicular Monoamine Transporter (VMAT2), neurotransmitter transporter, Slc18a2 (gene 25549) (Q01827 whole entry, looked up): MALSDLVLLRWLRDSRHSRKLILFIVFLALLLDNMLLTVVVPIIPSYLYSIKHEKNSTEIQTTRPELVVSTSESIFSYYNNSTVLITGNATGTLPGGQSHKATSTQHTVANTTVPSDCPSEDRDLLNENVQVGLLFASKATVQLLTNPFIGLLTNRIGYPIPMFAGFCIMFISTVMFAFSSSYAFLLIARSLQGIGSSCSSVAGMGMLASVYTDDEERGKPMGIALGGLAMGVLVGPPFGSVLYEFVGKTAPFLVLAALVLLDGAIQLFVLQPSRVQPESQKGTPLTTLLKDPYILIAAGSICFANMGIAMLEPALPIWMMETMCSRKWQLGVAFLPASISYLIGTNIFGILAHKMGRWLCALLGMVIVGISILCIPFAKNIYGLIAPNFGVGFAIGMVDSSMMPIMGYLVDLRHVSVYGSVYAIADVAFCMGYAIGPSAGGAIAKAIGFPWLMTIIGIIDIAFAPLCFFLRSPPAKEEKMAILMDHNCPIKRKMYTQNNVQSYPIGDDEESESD
Sequence of human Fibroblast Growth Factor Receptor 1 (FGFR1), FGFR1 (gene 2260) (P11362 whole entry, looked up): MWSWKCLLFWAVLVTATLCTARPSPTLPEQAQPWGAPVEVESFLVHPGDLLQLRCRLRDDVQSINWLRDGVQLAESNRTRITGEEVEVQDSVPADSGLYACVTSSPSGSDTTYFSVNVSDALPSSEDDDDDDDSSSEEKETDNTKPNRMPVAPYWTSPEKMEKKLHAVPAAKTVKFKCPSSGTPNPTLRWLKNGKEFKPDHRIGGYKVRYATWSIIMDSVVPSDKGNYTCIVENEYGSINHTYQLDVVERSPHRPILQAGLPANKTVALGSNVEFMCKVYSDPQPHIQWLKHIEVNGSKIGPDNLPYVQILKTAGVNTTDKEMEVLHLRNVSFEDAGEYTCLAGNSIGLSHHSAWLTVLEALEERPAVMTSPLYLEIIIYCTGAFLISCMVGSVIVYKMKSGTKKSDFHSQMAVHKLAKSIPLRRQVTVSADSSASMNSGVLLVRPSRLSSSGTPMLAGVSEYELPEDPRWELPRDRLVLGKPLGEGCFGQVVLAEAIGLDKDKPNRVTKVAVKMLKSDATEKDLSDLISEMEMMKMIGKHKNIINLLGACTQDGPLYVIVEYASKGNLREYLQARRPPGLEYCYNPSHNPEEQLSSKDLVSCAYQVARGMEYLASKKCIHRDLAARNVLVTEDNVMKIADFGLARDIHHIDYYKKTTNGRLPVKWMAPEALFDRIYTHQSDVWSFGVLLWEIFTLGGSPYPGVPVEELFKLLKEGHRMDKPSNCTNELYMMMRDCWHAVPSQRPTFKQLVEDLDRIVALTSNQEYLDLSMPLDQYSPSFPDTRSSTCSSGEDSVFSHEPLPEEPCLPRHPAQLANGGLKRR
Sequence of rat CYP2D1, Cyp2d1 (gene 266684) (P10633 whole entry, looked up): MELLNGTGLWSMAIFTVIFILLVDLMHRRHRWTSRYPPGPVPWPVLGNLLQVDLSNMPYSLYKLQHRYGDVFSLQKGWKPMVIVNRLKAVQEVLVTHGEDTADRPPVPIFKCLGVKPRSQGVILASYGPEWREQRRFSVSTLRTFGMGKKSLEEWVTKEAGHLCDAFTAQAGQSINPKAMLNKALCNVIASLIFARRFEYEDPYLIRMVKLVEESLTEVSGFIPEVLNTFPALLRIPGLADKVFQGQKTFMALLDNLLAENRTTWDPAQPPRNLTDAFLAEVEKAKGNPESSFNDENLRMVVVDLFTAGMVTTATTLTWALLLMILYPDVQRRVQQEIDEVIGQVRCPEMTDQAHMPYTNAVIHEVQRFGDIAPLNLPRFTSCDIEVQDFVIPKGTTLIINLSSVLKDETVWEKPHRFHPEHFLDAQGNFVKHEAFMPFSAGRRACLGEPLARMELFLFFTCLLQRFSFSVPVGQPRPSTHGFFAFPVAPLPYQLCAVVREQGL
Sequence of human CYP4F12, CYP4F12 (gene 66002) (Q9HCS2 whole entry, looked up): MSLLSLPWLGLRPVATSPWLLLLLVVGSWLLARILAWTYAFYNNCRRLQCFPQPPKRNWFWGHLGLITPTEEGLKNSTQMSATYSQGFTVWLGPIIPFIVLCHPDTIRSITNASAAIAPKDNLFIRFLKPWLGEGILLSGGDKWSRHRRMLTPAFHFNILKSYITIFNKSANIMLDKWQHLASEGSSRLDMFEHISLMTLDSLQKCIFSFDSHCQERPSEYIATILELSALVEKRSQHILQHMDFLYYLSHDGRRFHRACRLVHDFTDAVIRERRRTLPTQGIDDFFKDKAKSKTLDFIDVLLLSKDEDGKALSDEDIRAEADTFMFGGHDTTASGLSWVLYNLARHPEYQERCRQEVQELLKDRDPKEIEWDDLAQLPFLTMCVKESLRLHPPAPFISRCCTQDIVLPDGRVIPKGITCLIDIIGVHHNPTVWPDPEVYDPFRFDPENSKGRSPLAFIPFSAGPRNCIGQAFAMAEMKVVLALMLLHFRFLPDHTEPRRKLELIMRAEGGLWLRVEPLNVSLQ
Sequence of human CYP2C8, CYP2C8 (gene 1558) (P10632 whole entry, looked up): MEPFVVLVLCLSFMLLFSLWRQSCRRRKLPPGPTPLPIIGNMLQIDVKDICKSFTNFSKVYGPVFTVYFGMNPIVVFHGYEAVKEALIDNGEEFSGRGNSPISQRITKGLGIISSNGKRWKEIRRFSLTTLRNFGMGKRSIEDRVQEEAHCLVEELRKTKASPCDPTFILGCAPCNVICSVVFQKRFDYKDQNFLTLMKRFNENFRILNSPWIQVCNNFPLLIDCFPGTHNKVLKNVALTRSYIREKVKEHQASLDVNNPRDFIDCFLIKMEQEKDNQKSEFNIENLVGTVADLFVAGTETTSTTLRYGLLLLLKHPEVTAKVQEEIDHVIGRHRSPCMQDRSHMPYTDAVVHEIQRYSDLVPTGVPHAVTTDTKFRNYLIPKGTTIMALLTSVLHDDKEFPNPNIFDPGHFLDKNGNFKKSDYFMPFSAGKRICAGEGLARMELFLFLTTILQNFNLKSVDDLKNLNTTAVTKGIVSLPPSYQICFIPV

In the case of `Oc1ccc(C(c2ccc(O)cc2)C(Cl)(Cl)Cl)cc1`, the AC50 [1] is reported as 1.06 µM (active), the AC50 [2] is reported as 2.99 µM (active) and the AC50 [3] is reported as 0.615 µM (active). The outcome [4] was “inactive”, the AC50 [5] was 2.7 µM (active) and the AC50 [6] was 19.6 µM (active). The AC50 [7] was 33.1 µM (active), the outcome [8] was “inactive” and the outcome [9] was “inactive”. For the same compound, the AC50 [10] was 7.63 µM (active).
With `NC(O)(C(F)(F)F)C(F)(F)F` the outcome [11] was “inactive” and the outcome [12] was “inactive”.
In the case of `CNC(=O)[C@H]1O[C@@H](n2cnc3c(NCc4cc(Cl)ccc4OCc4cc(C)no4)ncnc32)[C@H](O)[C@@H]1N`, the outcome [3] is reported as “inactive”, the outcome [6] is reported as “inactive” and the outcome [7] is reported as “inactive”.
For `N=C(N)C(F)(F)C(F)(F)C(F)(F)C(F)(F)C(F)(F)C(F)(F)C(F)(F)F`, the outcome [11] was “inactive” and the outcome [12] was “inactive”.
In the case of `C=CC(=O)OCC(F)(F)C(F)(F)C(F)(F)C(F)(F)C(F)(F)C(F)(F)C(F)(F)C(F)F`, the outcome [11] is reported as “inactive” and the outcome [12] is reported as “inactive”.
With `C=CCOC(Cn1ccnc1)c1ccc(Cl)cc1Cl` (stereo unspecified) the AC50 [1] was 6.22 µM (active), the AC50 [2] was 0.166 µM (active) and the AC50 [4] was 2.13 µM (active). The AC50 [5] was 3.58 µM (active), the AC50 [10] was 12 µM (active) and the AC50 [13] was 76.1 µM (active) and 72.5 µM (active). The outcome [13] was “inactive”, the AC50 [14] was 83 µM (active) and 73.3 µM (active) and the outcome [14] was “inactive”. For the same compound, the AC50 [15] was 79.4 µM (active) and 77.2 µM (active), the outcome [15] was “inactive” and the AC50 [16] was 80.8 µM (active) and 83.9 µM (active). The outcome [16] was “inactive” and the outcome [17] was “inactive”.
For `FC(F)(F)C(F)(F)C(F)(F)C(F)(F)C(F)(F)C(F)(F)CC1CO1` (stereo unspecified), the outcome [11] was “inactive” and the outcome [12] was “inactive”.
For `O=S(=O)(O)CCC(F)(F)C(F)(F)C(F)(F)C(F)(F)C(F)(F)C(F)(F)C(F)(F)C(F)(F)F`, the outcome [11] was “inactive” and the outcome [12] was “inactive”.
With `FC(F)(F)C(F)(F)CNCC(F)(F)C(F)(F)F` the outcome [11] was “inactive” and the outcome [12] was “inactive”.
For `NC(=O)C(F)(F)C(F)(F)C(F)(F)F`, the outcome [11] was “inactive” and the outcome [12] was “inactive”.
